From PubChem BioAssay (NCI)
The panel holds about 83,000 compounds, 20% with a hit somewhere; the sample as a whole holds those more often.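 Activity criterion: percent growth below 10, measured after cells in 96-well plates were exposed to a single compound concentration for 48 hours.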 The source made the active and inactive calls.

Tested on: NCI/ADR-RES ovarian
Test: NCI-60 one-dose screen, 48 h (100 = growth as untreated, 0 = no growth, -100 = all killed)
Details: 10 µM unless noted

Row | SMILES | growth
1 | COC(=O)[C@]12CC[C@@H](C)[C@H](C)[C@@H]1C1=CC[C@@H]3[C@@]4(C)C[C@@H](OC(C)=O)[C@H](O)[C@@](C)(COC(C)=O)[C@@H]4[C@H](O)C[C@@]3(C)[C@]1(C)CC2 | -63.7% (active)
2 | N#Cc1c(-c2ccco2)nc2c(c(-c3ccccc3)nn2-c2ccccc2)c1-c1ccc(O)cc1 | 76.4% (inactive)
3 | CC(=O)c1c(C)[nH]c(-c2nc3ccc(N4CCN(C)CC4)cc3[nH]2)c1-c1ccc2c(c1)OCCO2 | 53% (inactive)
4 | COc1ccc(C(=O)c2ccc(C)cc2)c(OC)c1OC | 45.2% (inactive)
5 | C[C@H]1OC(=O)/C=C/[C@@H](O)[C@@H](O)CCCCCCCC[C@@H]1O | 98.1% (inactive)
6 | COc1ccccc1-n1cnc(N)c1C(=O)c1cc(OC)c(OC)c(OC)c1 | 55.1% (inactive)
7 | COc1ccc(/C=C(\C#N)c2cc3ccccc3n2S(C)(=O)=O)cc1 | 60.1% (inactive)
8 | Cc1cccc2c1NC(=O)[C@@]21[C@H](C(=O)c2ccccc2)[C@]2(C(=O)Nc3ccccc32)[C@H]2CCCN21 | 109% [100 µM] (inactive)
9 | N=c1ccc2nc3c(cc(N)c4ccccc43)oc-2c1 | -57.7% (active)
10 | COc1cccc(-c2nn(-c3ccccc3)cc2-c2ccnc(NCCCNS(=O)(=O)c3ccc(Br)cc3)c2)c1 | 42% (inactive)
11 | Cc1ccc(-c2nn(Cc3cn(-c4cc(C)nc5ccccc45)nn3)c3ncnc(N)c23)cc1 | 59.7% (inactive)
12 | COc1ccc2c(c1)c1nc3cc(C)c(C)cc3nc1n2CCN(C)C | -70.3% (active)
13 | CC(=O)n1c(/C(C#N)=C/c2ccc(N(C)C)cc2)cc2ccccc21 | 16.7% (inactive)
14 | C[C@H]1[C@H]2C3=CC[C@@H]4[C@@]5(C)C/C(=C/c6ccco6)C(=O)C(C)(C)[C@@H]5CC[C@@]4(C)[C@]3(C)CC[C@@]2(C(=O)N2CCOCC2)CC[C@@H]1C | 83.1% (inactive)
15 | Fc1ccc(Nc2ccc3c(OCCCN4CCOCC4)cccc3n2)cc1F | 76.9% (inactive)
16 | COc1cccc(-c2nn(-c3ccccc3)cc2-c2ccnc(NCCNS(=O)(=O)c3ccc(C(F)(F)F)cc3)c2)c1 | 16.9% (inactive)
17 | Cn1cnc2c1c(=O)n(CCC(=O)Nc1ccc(F)cc1)c(=O)n2C | 109% (inactive)
18 | COCCNC1=C(Cl)C(=O)c2ccccc2C1=O | 95.3% (inactive)
19 | CCCCn1c(-c2ccc(O)cc2)cn2c3c(=O)[nH]c(=O)n(C)c3nc12 | 90.1% (inactive)
20 | Cc1ccc(N(CC(=O)Nc2ccc(S(=O)(=O)NC3CCN(C)CC3)cc2)S(=O)(=O)c2ccc(Cl)cc2)cc1 | 98.6% (inactive)

Row | SMILES | growth
21 | CC(=O)OC[C@]12CC[C@@H](/C(C)=N/O)[C@@H]1[C@H]1CC[C@@H]3[C@@]4(C)CCCNC(C)(C)[C@@H]4CC[C@@]3(C)[C@]1(C)CC2 | 77.4% (inactive)
22 | Clc1ccc(Cn2cc(-c3nc4ccc(Br)nc4n3Cc3ccc(Cl)cc3)c3cccnc32)cc1 | 90.8% (inactive)
23 | CN1CCN(CCOc2ccc(-c3cnc4c(-c5cccc(F)c5)cnn4c3)cc2)CC1 | 72.8% (inactive)
24 | CN1CCN(c2nc(-c3csc(-c4cccs4)n3)cc3ccccc23)CC1 | 70.8% (inactive)
25 | CCN(CC)CCCCCCNc1ccnc2cc(Cl)ccc12 | 104% (inactive)
26 | CCCCCCCC(=O)SCC/C=C/[C@@H]1CC(=O)NCc2cccc(n2)CN(Cc2ccc(Cl)cc2)CC(=O)N[C@@H](C(C)C)C(=O)O1 | 13% (inactive)
27 | c1cc(N2CCCC2)c2nc(-c3[nH]ncc3Nc3ncnc4[nH]ccc34)[nH]c2c1 | -21.1% (active)
28 | COc1ccc(C2=NN(c3nc(-c4ccc(OC)cc4)c(C#N)c(=O)n3C)C(=O)CC2)cc1 | 101% (inactive)
29 | Cc1ccc(S(=O)(=O)Nc2ccc(-c3cc(-c4cccc(F)c4)c(C#N)c(N)n3)cc2)cc1 | 41% (inactive)
30 | CC(C)(C)c1ccc(OCCCCCCCN2CCNCC2)cc1 | 71.7% (inactive)
31 | COC(=O)CNc1nc(N(C)O)nc(N(C)O)n1 | 21.3% (inactive)
32 | COc1cc2ncnc(Nc3ccc(Oc4ccnc(C)c4)c(C)c3)c2cc1NC(=O)CC1CCSS1 (centres undefined) | 31.9% (inactive)
33 | C=C(C)[C@@H]1CC[C@]2(C)[C@H](CC[C@@H]3[C@H]4[C@H]5OC[C@@]4(CCC5(C)C)CC[C@]32C)[C@@]1(C)CCCN | 73.8% (inactive)
34 | c1ccc(-c2nc(Nc3ccc(-c4nc5ccccc5[nH]4)cc3)nc(N3CCOCC3)n2)cc1 | -60.8% (active)
35 | CCOC(=O)C1OC1(c1ccccc1)c1ccccc1 (centres undefined) | 105% (inactive)
36 | CCN1CCN(C(=O)[C@@]2(C)CC[C@]3(C)CC[C@]4(C)C(=CC(=O)[C@@H]5[C@@]6(C)CC[C@H](OCCC#N)C(C)(C)[C@@H]6CC[C@]54C)[C@@H]3C2)CC1 | 93.3% (inactive)
37 | O=S(=O)(NCCNc1cc(-c2cn(-c3ccccc3)nc2-c2cccc(O)c2)ccn1)c1cccc(F)c1 | 33.1% (inactive)
38 | N#CC1=C(N)Oc2ccc3ccccc3c2C1c1ccccc1 (centres undefined) | 8.41% (active)
39 | COc1ccc(-c2cc(=O)oc3ccc(Cl)cc23)cc1F | 6.24% (active)
